Assay [1] concerns the target Death-associated protein kinase 1 (Homo sapiens) (UniProt P53355). Conditions: at 1 µM.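 Further: each value is a mean inhibition figure.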
In assay [2] the target is T1, Serine/threonine-protein kinase DCLK2 (Homo sapiens) (UniProt Q8N568).
T1 sequence (whole entry): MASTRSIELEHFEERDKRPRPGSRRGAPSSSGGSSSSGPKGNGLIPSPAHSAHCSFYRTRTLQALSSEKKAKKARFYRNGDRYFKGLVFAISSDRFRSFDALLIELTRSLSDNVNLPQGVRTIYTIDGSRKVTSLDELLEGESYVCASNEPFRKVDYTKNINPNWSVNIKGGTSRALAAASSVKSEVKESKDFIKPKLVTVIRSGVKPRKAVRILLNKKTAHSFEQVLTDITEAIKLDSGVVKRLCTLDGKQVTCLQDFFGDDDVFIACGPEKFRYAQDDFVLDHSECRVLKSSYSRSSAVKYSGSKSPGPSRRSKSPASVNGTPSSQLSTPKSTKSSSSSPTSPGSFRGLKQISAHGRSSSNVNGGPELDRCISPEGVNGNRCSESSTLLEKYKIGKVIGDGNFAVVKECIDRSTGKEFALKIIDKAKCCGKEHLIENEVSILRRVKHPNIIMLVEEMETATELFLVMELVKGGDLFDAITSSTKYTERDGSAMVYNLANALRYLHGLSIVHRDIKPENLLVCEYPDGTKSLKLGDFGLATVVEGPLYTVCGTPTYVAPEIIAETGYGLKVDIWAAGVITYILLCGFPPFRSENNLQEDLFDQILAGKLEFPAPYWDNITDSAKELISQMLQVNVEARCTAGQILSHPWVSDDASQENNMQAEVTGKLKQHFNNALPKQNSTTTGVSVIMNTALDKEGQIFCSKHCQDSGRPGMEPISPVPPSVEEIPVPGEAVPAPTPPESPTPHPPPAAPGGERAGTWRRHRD
Conditions: at 0.1 µM.

Assay [3] deals with T1, Serine/threonine-protein kinase DCLK2 (Homo sapiens). Conditions: at 1 µM.
Assay [4] concerns the target MAP kinase-activated protein kinase 2 (Homo sapiens) (UniProt P49137). The conditions noted are these: at 0.1 µM.
For assay [5] the target is unchanged. The conditions noted are these: at 1 µM.
Assay [6] deals with MAP kinase-activated protein kinase 3 (Homo sapiens) (UniProt Q16644). The conditions noted are these: at 0.1 µM.
Assay [7] shares this target. Conditions: at 1 µM.
Assay [8] deals with Serine/threonine-protein kinase MARK1 (Homo sapiens) (UniProt Q9P0L2). The conditions noted are these: at 0.1 µM.
Assay [9] has the same target. Conditions: at 1 µM.
The target of assay [10] is MAP/microtubule affinity-regulating kinase 3 (Homo sapiens) (UniProt P27448). The conditions noted are these: at 0.1 µM.
For assay [11] the target is unchanged. Conditions: at 1 µM.
Assay [12] has as its target T2, MAP/microtubule affinity-regulating kinase 4 (Homo sapiens) (UniProt Q96L34).
T2 sequence (whole entry): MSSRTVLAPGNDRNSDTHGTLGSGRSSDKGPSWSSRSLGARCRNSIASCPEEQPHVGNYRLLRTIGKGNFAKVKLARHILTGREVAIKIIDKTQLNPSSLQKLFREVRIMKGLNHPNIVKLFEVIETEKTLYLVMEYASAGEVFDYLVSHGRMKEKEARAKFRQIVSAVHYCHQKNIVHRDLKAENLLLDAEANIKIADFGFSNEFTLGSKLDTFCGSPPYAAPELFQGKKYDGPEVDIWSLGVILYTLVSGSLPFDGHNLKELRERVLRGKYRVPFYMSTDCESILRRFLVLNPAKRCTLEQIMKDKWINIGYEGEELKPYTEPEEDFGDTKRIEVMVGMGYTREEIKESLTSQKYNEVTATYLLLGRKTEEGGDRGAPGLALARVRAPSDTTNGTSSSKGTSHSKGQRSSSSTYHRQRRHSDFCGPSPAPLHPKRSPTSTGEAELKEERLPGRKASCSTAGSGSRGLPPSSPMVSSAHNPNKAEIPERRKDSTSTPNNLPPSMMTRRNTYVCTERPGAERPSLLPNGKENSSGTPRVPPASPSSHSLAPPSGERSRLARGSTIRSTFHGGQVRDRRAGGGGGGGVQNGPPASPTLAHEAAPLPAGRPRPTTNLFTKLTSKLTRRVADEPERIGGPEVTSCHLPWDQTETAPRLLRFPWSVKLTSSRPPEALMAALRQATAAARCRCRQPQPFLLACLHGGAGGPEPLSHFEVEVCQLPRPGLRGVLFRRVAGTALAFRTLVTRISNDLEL
The conditions noted are these: at 0.1 µM.

The target of assay [13] is T2, MAP/microtubule affinity-regulating kinase 4 (Homo sapiens). The conditions noted are these: at 1 µM.
Assay [14] concerns the target Maternal embryonic leucine zipper kinase (Homo sapiens) (UniProt Q14680). Conditions: at 0.1 µM.
The target is the same in assay [15]. Conditions: at 1 µM.
Assay [16] addresses MAP kinase-interacting serine/threonine-protein kinase 1 (Homo sapiens) (UniProt Q9BUB5). The conditions noted are these: at 0.1 µM.
For assay [17] the target is unchanged. The conditions noted are these: at 1 µM.
Assay [18] deals with MAP kinase-interacting serine/threonine-protein kinase 2 (Homo sapiens) (UniProt Q9HBH9). The conditions noted are these: at 0.1 µM.
Assay [19] has the same target. The conditions noted are these: at 1 µM.
In assay [20] the target is Serine/threonine-protein kinase MARK2 (Homo sapiens) (UniProt Q7KZI7). Conditions: at 0.1 µM.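 Further: mean percent inhibition of PAR-1Balpha kinase activity, reported from the GSK PKIS screen.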

Each structure is given as a SMILES string.

Sequence of MAP/microtubule affinity-regulating kinase 3 (Homo sapiens) (P27448 whole entry, looked up): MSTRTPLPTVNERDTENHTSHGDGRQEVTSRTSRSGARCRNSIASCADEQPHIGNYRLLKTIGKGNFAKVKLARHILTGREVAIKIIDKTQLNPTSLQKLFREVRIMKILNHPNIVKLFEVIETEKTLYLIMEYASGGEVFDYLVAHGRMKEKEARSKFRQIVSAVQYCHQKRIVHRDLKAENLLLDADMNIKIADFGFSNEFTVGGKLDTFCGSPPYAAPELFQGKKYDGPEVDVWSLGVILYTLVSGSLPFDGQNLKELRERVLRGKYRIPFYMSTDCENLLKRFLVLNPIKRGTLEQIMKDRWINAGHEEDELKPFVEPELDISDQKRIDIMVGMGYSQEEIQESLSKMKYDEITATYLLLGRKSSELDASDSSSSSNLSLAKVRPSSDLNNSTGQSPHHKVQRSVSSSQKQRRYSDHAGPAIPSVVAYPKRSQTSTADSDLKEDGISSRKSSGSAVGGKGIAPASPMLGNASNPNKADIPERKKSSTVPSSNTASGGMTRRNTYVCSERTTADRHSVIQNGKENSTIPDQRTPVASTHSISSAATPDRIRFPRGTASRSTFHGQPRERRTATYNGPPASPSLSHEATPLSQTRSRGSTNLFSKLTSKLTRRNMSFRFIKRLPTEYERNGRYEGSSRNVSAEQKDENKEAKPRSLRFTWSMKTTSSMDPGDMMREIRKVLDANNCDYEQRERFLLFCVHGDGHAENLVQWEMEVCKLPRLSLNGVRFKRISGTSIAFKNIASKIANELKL
Sequence of Serine/threonine-protein kinase MARK1 (Homo sapiens) (Q9P0L2 whole entry, looked up): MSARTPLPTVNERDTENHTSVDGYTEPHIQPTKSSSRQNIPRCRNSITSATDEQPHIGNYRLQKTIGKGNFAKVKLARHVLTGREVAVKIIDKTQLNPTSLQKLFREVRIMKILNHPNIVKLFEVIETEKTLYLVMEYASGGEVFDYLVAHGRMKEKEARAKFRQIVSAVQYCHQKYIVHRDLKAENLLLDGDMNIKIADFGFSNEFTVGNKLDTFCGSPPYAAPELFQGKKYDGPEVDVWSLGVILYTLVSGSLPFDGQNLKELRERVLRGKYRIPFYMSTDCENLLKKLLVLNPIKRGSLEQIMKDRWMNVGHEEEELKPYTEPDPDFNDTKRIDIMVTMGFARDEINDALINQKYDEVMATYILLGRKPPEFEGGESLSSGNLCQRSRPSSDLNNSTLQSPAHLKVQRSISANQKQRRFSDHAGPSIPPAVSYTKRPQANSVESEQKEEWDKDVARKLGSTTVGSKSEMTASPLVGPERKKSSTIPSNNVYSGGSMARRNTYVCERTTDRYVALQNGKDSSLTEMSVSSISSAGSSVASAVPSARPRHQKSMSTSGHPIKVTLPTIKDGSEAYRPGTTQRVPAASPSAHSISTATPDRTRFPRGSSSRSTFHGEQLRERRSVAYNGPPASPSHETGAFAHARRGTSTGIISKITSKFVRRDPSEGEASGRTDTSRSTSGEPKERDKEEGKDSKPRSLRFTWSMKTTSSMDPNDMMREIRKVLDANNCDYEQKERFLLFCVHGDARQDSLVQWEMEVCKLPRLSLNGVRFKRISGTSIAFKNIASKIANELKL
Sequence of MAP kinase-interacting serine/threonine-protein kinase 2 (Homo sapiens) (Q9HBH9 whole entry, looked up): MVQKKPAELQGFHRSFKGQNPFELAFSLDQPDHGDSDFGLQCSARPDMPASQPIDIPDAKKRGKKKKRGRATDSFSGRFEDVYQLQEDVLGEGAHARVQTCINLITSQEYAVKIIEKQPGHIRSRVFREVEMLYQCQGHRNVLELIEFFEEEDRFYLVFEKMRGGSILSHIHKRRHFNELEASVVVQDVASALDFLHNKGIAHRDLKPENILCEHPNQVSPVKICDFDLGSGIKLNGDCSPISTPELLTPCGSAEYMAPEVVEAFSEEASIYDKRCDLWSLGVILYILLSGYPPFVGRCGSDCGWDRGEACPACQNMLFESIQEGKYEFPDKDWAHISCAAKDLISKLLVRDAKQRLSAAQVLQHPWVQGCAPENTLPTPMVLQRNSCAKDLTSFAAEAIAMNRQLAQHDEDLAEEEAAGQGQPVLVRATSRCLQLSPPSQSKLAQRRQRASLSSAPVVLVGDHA
Sequence of MAP kinase-activated protein kinase 2 (Homo sapiens) (P49137 whole entry, looked up): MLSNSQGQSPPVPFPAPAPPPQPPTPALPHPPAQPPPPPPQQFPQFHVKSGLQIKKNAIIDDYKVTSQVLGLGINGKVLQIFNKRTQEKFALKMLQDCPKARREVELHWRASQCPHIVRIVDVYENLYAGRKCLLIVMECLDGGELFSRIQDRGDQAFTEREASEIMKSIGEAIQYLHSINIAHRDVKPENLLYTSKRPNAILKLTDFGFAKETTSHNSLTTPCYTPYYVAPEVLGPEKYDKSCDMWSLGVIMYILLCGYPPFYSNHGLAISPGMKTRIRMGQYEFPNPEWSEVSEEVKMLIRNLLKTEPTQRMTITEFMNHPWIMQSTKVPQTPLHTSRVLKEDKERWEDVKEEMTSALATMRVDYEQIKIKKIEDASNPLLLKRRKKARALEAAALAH
Sequence of Maternal embryonic leucine zipper kinase (Homo sapiens) (Q14680 whole entry, looked up): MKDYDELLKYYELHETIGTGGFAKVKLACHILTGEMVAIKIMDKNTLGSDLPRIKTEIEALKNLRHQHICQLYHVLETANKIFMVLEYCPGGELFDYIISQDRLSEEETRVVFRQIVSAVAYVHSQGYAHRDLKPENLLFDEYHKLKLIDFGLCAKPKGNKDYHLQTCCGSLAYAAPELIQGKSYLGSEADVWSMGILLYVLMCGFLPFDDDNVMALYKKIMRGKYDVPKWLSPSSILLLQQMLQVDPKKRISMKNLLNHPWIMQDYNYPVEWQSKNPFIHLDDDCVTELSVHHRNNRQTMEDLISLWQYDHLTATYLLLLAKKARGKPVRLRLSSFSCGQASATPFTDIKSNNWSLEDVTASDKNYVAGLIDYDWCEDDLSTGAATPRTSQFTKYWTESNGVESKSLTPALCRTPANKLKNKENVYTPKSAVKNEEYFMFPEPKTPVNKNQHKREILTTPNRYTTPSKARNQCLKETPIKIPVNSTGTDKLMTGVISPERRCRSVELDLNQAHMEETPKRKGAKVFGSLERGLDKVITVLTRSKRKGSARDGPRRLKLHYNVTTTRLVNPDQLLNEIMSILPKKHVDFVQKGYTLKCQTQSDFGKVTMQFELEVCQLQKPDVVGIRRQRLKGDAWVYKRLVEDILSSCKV
Sequence of MAP kinase-interacting serine/threonine-protein kinase 1 (Homo sapiens) (Q9BUB5 whole entry, looked up): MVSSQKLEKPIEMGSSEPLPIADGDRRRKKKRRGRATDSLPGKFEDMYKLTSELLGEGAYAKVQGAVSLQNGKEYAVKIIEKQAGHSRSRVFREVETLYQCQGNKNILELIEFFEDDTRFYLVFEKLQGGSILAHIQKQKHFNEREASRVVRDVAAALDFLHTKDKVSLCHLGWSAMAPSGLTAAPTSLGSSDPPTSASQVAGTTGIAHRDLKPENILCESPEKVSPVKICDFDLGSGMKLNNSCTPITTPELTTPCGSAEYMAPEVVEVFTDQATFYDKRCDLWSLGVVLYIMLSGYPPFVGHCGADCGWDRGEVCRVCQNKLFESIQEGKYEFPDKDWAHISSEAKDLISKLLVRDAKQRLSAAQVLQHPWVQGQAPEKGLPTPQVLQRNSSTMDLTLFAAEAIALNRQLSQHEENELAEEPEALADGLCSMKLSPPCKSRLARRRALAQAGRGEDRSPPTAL
Sequence of Death-associated protein kinase 1 (Homo sapiens) (P53355 whole entry, looked up): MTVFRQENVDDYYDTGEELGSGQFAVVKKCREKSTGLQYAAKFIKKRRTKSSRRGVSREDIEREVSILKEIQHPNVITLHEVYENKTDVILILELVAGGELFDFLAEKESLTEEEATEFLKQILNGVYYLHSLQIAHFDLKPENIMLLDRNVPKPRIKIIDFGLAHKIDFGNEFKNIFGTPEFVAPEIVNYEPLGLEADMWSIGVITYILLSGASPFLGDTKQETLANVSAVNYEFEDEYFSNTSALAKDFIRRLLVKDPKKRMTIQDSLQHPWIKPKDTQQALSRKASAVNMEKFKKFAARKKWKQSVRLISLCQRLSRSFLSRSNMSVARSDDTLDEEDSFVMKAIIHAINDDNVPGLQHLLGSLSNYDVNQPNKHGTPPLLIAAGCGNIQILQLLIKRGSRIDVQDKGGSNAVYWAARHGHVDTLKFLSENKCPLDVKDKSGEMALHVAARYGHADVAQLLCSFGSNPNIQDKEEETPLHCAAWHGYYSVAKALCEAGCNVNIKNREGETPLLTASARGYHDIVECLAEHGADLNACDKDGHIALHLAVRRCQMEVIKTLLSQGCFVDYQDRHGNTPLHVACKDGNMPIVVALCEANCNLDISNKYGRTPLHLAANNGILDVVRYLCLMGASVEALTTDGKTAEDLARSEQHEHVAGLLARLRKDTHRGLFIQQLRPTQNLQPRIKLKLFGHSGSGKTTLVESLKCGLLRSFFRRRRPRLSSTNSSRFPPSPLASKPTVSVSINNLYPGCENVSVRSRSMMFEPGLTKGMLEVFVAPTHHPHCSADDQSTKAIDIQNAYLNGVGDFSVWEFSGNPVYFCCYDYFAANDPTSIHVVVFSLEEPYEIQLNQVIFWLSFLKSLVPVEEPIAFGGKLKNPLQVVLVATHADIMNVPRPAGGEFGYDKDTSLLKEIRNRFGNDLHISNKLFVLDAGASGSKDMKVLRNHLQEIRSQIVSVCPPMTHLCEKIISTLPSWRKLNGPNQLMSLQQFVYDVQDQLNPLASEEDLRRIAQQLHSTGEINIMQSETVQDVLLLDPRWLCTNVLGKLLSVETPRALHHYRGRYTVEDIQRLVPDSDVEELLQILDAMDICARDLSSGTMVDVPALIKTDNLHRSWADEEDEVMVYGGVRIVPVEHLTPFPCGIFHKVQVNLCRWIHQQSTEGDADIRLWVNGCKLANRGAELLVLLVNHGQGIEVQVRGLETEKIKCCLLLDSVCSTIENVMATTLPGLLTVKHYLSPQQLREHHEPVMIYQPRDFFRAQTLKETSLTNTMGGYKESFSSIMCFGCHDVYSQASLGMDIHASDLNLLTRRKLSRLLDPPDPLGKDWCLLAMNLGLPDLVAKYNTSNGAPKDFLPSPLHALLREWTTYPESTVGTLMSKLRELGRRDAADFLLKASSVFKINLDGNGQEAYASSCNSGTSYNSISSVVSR

What is called inhibition is the drop in the measured response relative to a control, in per cent. As to `CCCNc1cccc(-n2ncc3c(N/N=C/c4ccncc4)ncnc32)c1`, the inhibition is -8.41% in assay [1]; 6.83% in assay [2]; 2.98% in assay [3]; -2.72% in assay [4]; -2.37% in [5]; -5.26% in assay [6]. Further, the inhibition in assay [7] is -4.82%; in assay [8], 2.01%; in assay [9] it was 10.3%; in assay [10] it was 3.4%; in assay [11], 9.23%; in assay [12], 0.58%. Further, the inhibition in [13] is 9.44%; in assay [14], -0.14%; in assay [15], 3.93%; in assay [16], 31.2%; in assay [17], 69.1%; in assay [18] it was 37.6%. The inhibition in assay [19] stood at 72.2%; in assay [20], 0.04%.
Consider `N#Cc1ccc2c(-c3ccnc(NC4CC4)n3)c(-c3ccc(F)cc3)nn2c1`, for which the inhibition is 0.06% in assay [1]; -0.01% in assay [2]; 1.17% in [3]; 0.5% in [4]; -0.23% in assay [5]; 32.7% in assay [6]. The inhibition was 35.1% in assay [7]; 0.42% in [8]; 1.08% in [9]; 2.94% in [10]; 0.43% in assay [11]; 0.81% in [12]. The inhibition was 0.11% in assay [13]; -0.07% in assay [14]; -2.83% in assay [15]; 1.98% in assay [16]; 0.7% in assay [17]; -0.74% in assay [18]. The inhibition in [19] is 1.03%; in [20], -0.15%.
With `Fc1cccc(COc2ccc(Nc3ncncc3C#Cc3ccccc3)cc2Cl)c1`, the inhibition was 5.6% in [1]; 1.92% in [2]; -0.09% in assay [3]; 2.63% in assay [4]; 2.47% in assay [5]; 4.72% in [6]. The inhibition in assay [7] turned out to be 6.08%; in assay [8], 4.09%; in assay [9], 5.61%; in [10], 4.58%; in assay [11] it was 4.26%; in [12] it was 0.48%. The inhibition in assay [13] was determined as 1.07%; in assay [14], 3.34%; in [15] it was 4.69%; in [16] it was 3.32%; in assay [17], 11.8%; in assay [18] it was 2.53%. The figures for the inhibition in assay [19] and in [20] were 6.84% and 0.96%, respectively.
Consider `COc1ccc2ncn(-c3cc(O[C@H](C)c4ccccc4C(F)(F)F)c(C(N)=O)s3)c2c1`, for which the inhibition in [1] was -2.31%; in assay [2], -0.78%; in assay [3], -1.64%; in assay [4], -0.39%; in assay [5], -0.49%; in assay [6], -0.9%. Besides, the inhibition in assay [7] is -0.93%; in [8] it was 0.76%; in [9] it was 5.8%; in assay [10], -0.92%; in assay [11] it was 1.97%; in [12], -0.65%. The inhibition is 5.41% in assay [13]; -0.14% in assay [14]; 2.51% in [15]; -0.15% in assay [16]; 3.25% in assay [17]; 0.74% in [18]. The values for the inhibition in assay [19] and in assay [20] were 4.03% and 0.4%, respectively.
Turning to `CCn1c(-c2nonc2N)nc2cncc(C(=O)NCCNC)c21`, the inhibition came to 0.19% in assay [1]; 1.52% in [2]; 1.62% in assay [3]; 2.34% in assay [4]; 1.53% in assay [5]; 3.52% in [6]. Also, the inhibition in assay [7] was determined as 3.94%; in [8] it was 1.84%; in assay [9], 14.9%; in assay [10] it was 1.81%; in assay [11], 16.6%; in assay [12], 2.2%. The inhibition in assay [13] came to 7.71%; in assay [14], 15.2%; in assay [15], 61.2%; in [16], 2.94%; in [17] it was 6.9%; in [18], 0.78%. Further, the values for the inhibition in [19] and in [20] were 13.4% and -0.85%, respectively.
With `Cc1cc(O)cc(C)c1/C=C/c1cncc(C(=O)OC(C)(C)C)c1`, the inhibition in [1] was 1.3%; in assay [2], 4.19%; in assay [3], 6.15%; in assay [4], 1.72%; in assay [5], 1%; in assay [6] it was 1.97%. For the same compound, the inhibition in [7] stood at 2.47%; in assay [8] it was 2.3%; in assay [9] it was 2.93%; in assay [10], 2.5%; in [11] it was 1.89%; in assay [12], 0.38%. The inhibition in assay [13] came to 0.19%; in assay [14], 3.07%; in assay [15] it was 5.89%; in assay [16], 4.59%; in assay [17] it was 16.7%; in assay [18] it was 1.84%. For the same compound, the figures for the inhibition in assay [19] and in assay [20] were 9.67% and 0.13%, respectively.
Take `CCOc1ccc2c(-c3ccnc(Nc4cc(OC)cc(C(F)(F)F)c4)n3)cnn2n1`: the inhibition was 1.23% in [1]; -0.5% in assay [2]; 4.41% in assay [3]; 0.58% in assay [4]; -0.09% in assay [5]; 0.28% in assay [6]. Further, the inhibition in [7] is -1.31%; in assay [8] it was -0.04%; in assay [9] it was 2.77%; in [10], -1.2%; in assay [11], -0.83%; in assay [12] it was -0.72%. Besides, the inhibition in assay [13] worked out at 2.36%; in assay [14], 3.83%; in assay [15], 10.3%; in [16], 4.65%; in assay [17], 8.47%; in assay [18] it was 2.3%. The inhibition in assay [19] is 4.37%; in [20], 0.85%.
For the compound `COc1cc(N2CCN(C(C)C)CC2)ccc1Nc1nc(Nc2cccc3ncccc23)c2cc[nH]c2n1`, the inhibition in assay [1] was -1.59%; in assay [2] it was -1.36%; in assay [3] it was -0.27%; in [4], -0.17%; in assay [5], -0.87%; in assay [6], -0.09%. For the same compound, the inhibition is 0.19% in assay [7]; 0.48% in [8]; 2.18% in [9]; 0.2% in assay [10]; 3.2% in assay [11]; 0.47% in [12]. Moreover, the inhibition is 1.44% in [13]; -0.58% in assay [14]; 3.21% in assay [15]; 0.05% in assay [16]; 2.31% in [17]; -0.09% in assay [18]. Also, the inhibition was 1.91% in assay [19] and -0.66% in assay [20].
As to `c1cnn2ncc(-c3ccnc(NCCCN4CCOCC4)n3)c2c1`, the inhibition was -0.07% in assay [1]; 1.46% in assay [2]; 1.43% in assay [3]; 1.81% in assay [4]; 2.19% in assay [5]; 4.59% in assay [6]. Moreover, the inhibition in assay [7] is 4.86%; in assay [8], 1.78%; in assay [9], 5.05%; in [10], 2.58%; in [11], -0.34%; in [12], 1.05%. Also, the inhibition in [13] turned out to be 2.05%; in assay [14] it was 4.35%; in assay [15], 11.9%; in [16], 4.1%; in [17], 10.9%; in [18] it was 1.64%. The figures for the inhibition in [19] and in assay [20] were 7.83% and -1.43%, respectively.
